Bioassay records deposited in PubChem by several laboratories.
dFosB activator – activators of delta FosB homodimer, primary screen, biochemical, fluorescence polarization, TAMRA-CDK5 oligo, single point | Protein FosB (Mus musculus), P13346 | purified delta FosB; percent of positive-control signal above neutral wells | activation, % at 25 µM | 340,000 tested, 0.99% active | AID 493131, 2011;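 active means mean activation above about 17%, with every replicate also reaching it, limit read from the data, passing the limit was not always enough; inconclusive means only one of the two conditions met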
Target sequence (P13346 whole entry, looked up): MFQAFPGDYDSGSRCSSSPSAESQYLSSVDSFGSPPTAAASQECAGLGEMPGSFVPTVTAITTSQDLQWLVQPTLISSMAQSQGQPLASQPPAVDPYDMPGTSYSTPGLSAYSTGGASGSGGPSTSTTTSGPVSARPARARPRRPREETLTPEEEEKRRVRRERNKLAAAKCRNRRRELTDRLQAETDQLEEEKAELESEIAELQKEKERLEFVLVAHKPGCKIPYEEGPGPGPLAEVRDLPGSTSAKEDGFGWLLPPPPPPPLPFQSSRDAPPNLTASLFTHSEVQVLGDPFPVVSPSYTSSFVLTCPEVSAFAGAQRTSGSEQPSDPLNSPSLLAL
HSF1 activator – HSF-1 activators, primary screen, NIH3T3-HGL cells, MG132 stress, luminescence, single point. NIH3T3-HGL HSF-1 luciferase reporter, 8 h; 100% = twice DMSO control signal. activation, % at 9 µM. 300,000 tested, 1.7% active. AID 504408, 2011;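 active means mean replicate activation of at least 50% with a set share of replicates each reaching 50%; inconclusive means only one of those two conditions met; inactive means mean below 50% and too few replicates reaching it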
HSF1 inhib – HSF1 inhibitors in luciferase reporter cells, primary screen, cell-based, NIH3T3, luminescence; activity change, negative = inhibition, % at 7.5 µM (by protocol); AID 2098, 2009; NIH3T3-HGL HSE-luciferase, MG132-induced, luminescence 8 h; hits give low values; 300,000 tested, 0.77% active;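 active means more than half of replicate wells show activity change below -50%, luminescence cut by over half; inconclusive means some wells, but at most half, below -50%; inactive means no replicate well below -50%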;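 further: luciferase reports HSF-1 transcriptional activity via heat shock element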
MPTP inh – mitochondrial permeability transition pore inhibitors, primary screen, biochemical, isolated mouse mitochondria, absorbance. inhibition, % at 10 µM. AID 602449, 2012. 360,000 tested, 1.4% active. Ca2+ swelling absorbance, 30 min;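 active means inhibition of 50% or more, scaled per plate between neutral and stimulator controls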
Platelet DG rel – inhibitors of platelet dense granule secretion, primary screen, cell-based, MLPCN, human platelets. 300,000 tested, 0.22% active. inhibition, %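 (compounds screened at 7.5 µM in platelet-rich plasma)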. human platelet-rich plasma, SFLLRN dense granule ATP release, luminescence;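 active means mean replicate score, as percent of positive control, at or above 50; inconclusive means mean below 50 but at least one replicate at or above 50; inactive means mean and every replicate below 50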
HSP90 inh – HSP90 inhibitors, primary screen, cell lysate, luminescence; Heat shock protein HSP 90 (rabbit reticulocyte lysate; luciferase refolding); Rabbit reticulocyte lysate, luciferase refolding luminescence, 3 h; inhibition, % at 5.6 µM; 290,000 tested, 0.91% active; AID 1789, 2009;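 active means inhibition above the screen-wide mean plus 3 SD, computed separately per campaign, cut at about 16% in these data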;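 further: inhibitors lower the luminescence because luciferase stays unfolded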
MPTP counter – fluorescence retest of MPTP screen hits in isolated mitochondria, single concentration. 5,000 tested, 78% active. inhibition, % at 10 µM. membrane potential, Rhodamine 123 fluorescence. AID 624504, 2012. shares compounds with MPTP inh; in the data active means inhibition above about 22%
MPTP swell DR – mitochondrial permeability transition pore inhibitors, dose response, biochemical, absorbance, uHTS hits. shares compounds with MPTP inh. IC50, µM. 780 tested, 58% active. isolated mitochondria swelling; in the data active means IC50 below about 20 µM
MPTP counter DR – fluorescent counter-screen in isolated mitochondria, dose response, counter-screen for MPTP inhibitor project, biochemical, fluorescence, uHTS hits. shares compounds with MPTP inh. isolated mitochondria counterscreen, fluorescence read-out. IC50, µM. 780 tested, 49% active. AID 651564, 2012; in the data active means IC50 below about 80 µM
Each line names hits and unclear results; the compound was inactive in the other large screens (follow-up assays come after a bar, where shown). Sampled rows, rich in hits. Any-hit rate of the full collection: about 4.9%.

CCN(C[C@H]1N[C@@](Cc2ccccc2)(C(=O)OC)[C@H]2C(=O)N(Cc3ccccc3)C(=O)[C@@H]12)C(=O)Nc1ccc(C(F)(F)F)cc1	MPTP inh 79.5 (no result: HSF1 activator, HSF1 inhib, Platelet DG rel, HSP90 inh) | MPTP counter 104.7
COc1ccc(N2CC(C(=O)Nc3c4c(nn3-c3ccccc3)CS(=O)(=O)C4)CC2=O)cc1 (stereo unspecified)	none
COc1ccc(C(CNC(=O)c2ccc(-c3ccccc3)cc2)N(C)C)cc1OC (stereo unspecified)	MPTP inh 80 | MPTP counter inactive | MPTP swell DR 19 | MPTP counter DR inactive
O=C(Nc1ccccc1)C(O)C(O)C(=O)Nc1ccccc1 (stereo unspecified)	none
COc1ccc(CNC(=O)Cc2nn(C)c(=O)c3ccccc23)cc1	MPTP inh 61.2 (no result: HSF1 activator, HSF1 inhib, Platelet DG rel) | MPTP counter 51.2
CCN1CCN(c2ncc(C(=O)Nc3cc(Cl)ccc3OC)c3ccccc23)CC1	MPTP inh 77.7 (no result: Platelet DG rel) | MPTP counter inactive | MPTP swell DR inactive | MPTP counter DR inactive
CCN(Cc1nc(-c2ccc(OC)c(OC)c2)no1)C(=O)c1ccc2c(c1)OCO2	none
Cc1[nH]nc(-c2ccc(O)cc2O)c1Oc1ccccc1	MPTP inh 55.8 | MPTP counter 58.1
CCN(CC)CCCN=Cc1c(O)n(-c2ccccc2C)c(=O)c2ccccc12	none
Oc1cccc2c(NC(=S)Nc3ccc(OC(F)F)cc3)cccc12	MPTP inh 62 | MPTP counter 80
Cc1ccc2nc(SCc3nc4c(cnn4-c4ccccc4)c(=O)[nH]3)[nH]c2c1	MPTP inh 73.4 | MPTP counter 85.1
COc1ccc(OC)c(NC(=O)CSc2nnc3ccc(-c4ccncc4)nn23)c1	none
COc1cc(CN2CCN(CC#Cc3ccccc3)CC2CCO)cc(OC)c1 (stereo unspecified)	none
CCC(C)NC(=O)Cn1c(=O)n(-c2ccccc2)c(=O)c2ccc(C(=O)NCc3ccco3)cc21 (stereo unspecified)	none (no result: HSF1 activator, HSF1 inhib, Platelet DG rel)
O=[N+]([O-])c1ccc(O)c(C=Nc2cccc3ccccc23)c1	none
N=c1n(CC(=O)c2ccc([N+](=O)[O-])cc2)c2ccccc2n1Cc1ccccc1Cl	none (no result: HSF1 activator, HSF1 inhib, Platelet DG rel)
CCC(C)c1ccc(O)c(NC(=O)c2cncc(Br)c2)c1 (stereo unspecified)	MPTP inh 77.4 | MPTP counter 63.7
FC(F)(F)c1cc(-c2ccccc2)nc(N2CCCCC2)n1	MPTP inh 67.3 | MPTP counter inactive | MPTP swell DR inactive | MPTP counter DR inactive
Cc1nc2c(-c3ccc(Cl)cc3)c(C)[nH]n2c(=O)c1Cc1ccccc1	MPTP inh 68.9 | MPTP counter 91.0
Cc1cc(O)c2c(c1O)C(=O)[C@]13C(=C2O)C(=O)[C@@H]2[C@@H](O)[C@H]1[C@@H]1[C@H](O)[C@H]3C(=O)C3=C(O)c4c(O)cc(C)c(O)c4C(=O)[C@]312	MPTP inh 103.9 (no result: HSF1 activator, HSF1 inhib, Platelet DG rel, HSP90 inh) | MPTP counter inactive
CN1CCN(C(=O)c2ccc3c(=O)n(Cc4ccc(Cl)cc4)c(=S)[nH]c3c2)CC1	MPTP inh 93 | MPTP counter inactive | MPTP swell DR 18 | MPTP counter DR inactive
COc1ccc(/C(C)=N/OCC(=O)N=Nc2c(O)[nH]c3ccc(Br)cc23)cc1	MPTP inh 57.3 | MPTP counter inactive | MPTP swell DR inactive | MPTP counter DR 10
O=C(Nc1cc(C(=O)N2CCOCC2)ccc1N1CCCC1)c1cccs1	none
CC1=C(C(=O)N2CCCCCC2)CC(CC(=O)NCCCN(C)C)C(=O)N1Cc1ccc(F)cc1 (stereo unspecified)	none (no result: dFosB activator, HSF1 activator, HSF1 inhib, Platelet DG rel, HSP90 inh)
O=C(Nc1nnc([C@H]2C[C@H](O)[C@@H](CO)O2)s1)NC1CCCCC1	none (no result: dFosB activator, HSF1 activator, HSF1 inhib, Platelet DG rel, HSP90 inh)
CCN(CC)S(=O)(=O)c1cccc(NC(=O)CNc2cccc(S(=O)(=O)N3CCOCC3)c2)c1	MPTP inh 72 (no result: HSP90 inh) | MPTP counter 97
